# In the supplement of paper PMC4022240:
# ± gives the standard deviation.
# T1: HaloTag-ATRX ADD domain (163-292)
# T1 chain: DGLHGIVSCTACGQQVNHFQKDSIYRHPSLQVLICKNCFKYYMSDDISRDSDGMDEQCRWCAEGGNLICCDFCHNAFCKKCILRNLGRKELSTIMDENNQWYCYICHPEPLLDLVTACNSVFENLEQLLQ
# Key:
# Assay in all cases: peptide microarray binding signal (635 nm), min-max normalized on array (fraction of array maximum); higher = stronger binding
# [1] = target: T1, HaloTag-ATRX ADD domain (163-292)
# Procedure, shortened: (§1)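 Triplicate spots of histone 13-mer peptide–cellulose conjugates with a Cy3 tracer were printed on nitrocellulose and probed for 1 h at 4°C with biotin-labelled HaloTag reader fusions (10 nM to 1 μM) plus streptavidin-Alexa Fluor 647 or rabbit histone antibodies (1:10,000 to 1:2,000) plus anti-rabbit Alexa 647. An Axon GenePix 4000B read the 635 nm channel. Binding signal is the spot-triplicate mean intensity after min-max scaling within each library.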
# [2] = target: HaloTag-ING2 PHD (mouse Ing2 200-280)
# Procedure, shortened: as §1
# [3] = target: anti-H3K4me3 antibody ab8580
# Procedure, shortened: as §1
# [4] = target: anti-H3K9me3 antibody ab8898
# Procedure, shortened: as §1
# [5] = peptide region: H3 73-85, peptide modifications: H3K79me2 H3T80ph, binder concentration: 1:2,000 dilution
# [6] = peptide region: H3 73-85, peptide modifications: H3K79me2 H3T80ph, binder concentration: 1:10,000 dilution
# [7] = peptide region: H3 50-62, peptide modifications: H3K56me3 H3T58ph, binder concentration: 1:2,000 dilution
# [8] = peptide region: H3 50-62, peptide modifications: H3K56me3 H3T58ph, binder concentration: 1:10,000 dilution
# [9] = peptide region: H3 73-85, peptide modifications: H3K79me1, binder concentration: 1:2,000 dilution
# [10] = peptide region: H3 73-85, peptide modifications: H3K79me1, binder concentration: 1:10,000 dilution
# [11] = peptide region: H3 112-124, peptide modifications: H3K115ac H3K122ac, binder concentration: 1:2,000 dilution
# [12] = peptide region: H3 112-124, peptide modifications: H3K115ac H3K122ac, binder concentration: 1:10,000 dilution
# [13] = peptide region: H3 73-85, peptide modifications: H3K79me1 H3T80ph, binder concentration: 1:2,000 dilution
# [14] = peptide region: H3 73-85, peptide modifications: H3K79me1 H3T80ph, binder concentration: 1:10,000 dilution
binder,measurement,setting,value
EIAQDFKTDLRFQ [H3 73-85 E I A Q D F Kme2 Tph D L R F Q],peptide microarray binding signal,"[1]; peptide region: H3 73-85, peptide modifications: H3K79me2 H3T80ph, binder concentration: 50 nM",0.00103 ± 3.4e-05
same,peptide microarray binding signal,"[1]; peptide region: H3 73-85, peptide modifications: H3K79me2 H3T80ph, binder concentration: 500 nM",0.000714 ± 1.2e-05
same,peptide microarray binding signal,"[2]; peptide region: H3 73-85, peptide modifications: H3K79me2 H3T80ph, binder concentration: 10 nM",0.002089 ± 1.2e-05
same,peptide microarray binding signal,"[2]; peptide region: H3 73-85, peptide modifications: H3K79me2 H3T80ph, binder concentration: 100 nM",0.000992 ± 1.1e-05
same,peptide microarray binding signal,[3]; [5],0.000283 ± 5.1e-06
same,peptide microarray binding signal,[3]; [6],0.000799 ± 5.8e-05
same,peptide microarray binding signal,[4]; [5],0.000438 ± 1.8e-05
same,peptide microarray binding signal,[4]; [6],0.000634
EIRRYQKSTELLI [H3 50-62 E I R R Y Q Kme3 S Tph E L L I],peptide microarray binding signal,"[1]; peptide region: H3 50-62, peptide modifications: H3K56me3 H3T58ph, binder concentration: 50 nM",0.0015 ± 4e-05
same,peptide microarray binding signal,"[1]; peptide region: H3 50-62, peptide modifications: H3K56me3 H3T58ph, binder concentration: 500 nM",0.00129 ± 3.6e-05
same,peptide microarray binding signal,"[2]; peptide region: H3 50-62, peptide modifications: H3K56me3 H3T58ph, binder concentration: 10 nM",0.00281 ± 8.3e-05
same,peptide microarray binding signal,"[2]; peptide region: H3 50-62, peptide modifications: H3K56me3 H3T58ph, binder concentration: 100 nM",0.0017 ± 4.6e-05
same,peptide microarray binding signal,[3]; [7],0.00109 ± 3.3e-05
same,peptide microarray binding signal,[3]; [8],0.000799 ± 2.2e-05
same,peptide microarray binding signal,[4]; [7],0.00261 ± 0.0003
same,peptide microarray binding signal,[4]; [8],0.001211 ± 1.2e-05
EIAQDFKTDLRFQ [H3 73-85 E I A Q D F Kme T D L R F Q],peptide microarray binding signal,"[1]; peptide region: H3 73-85, peptide modifications: H3K79me1, binder concentration: 50 nM",0.00649 ± 0.00015
same,peptide microarray binding signal,"[1]; peptide region: H3 73-85, peptide modifications: H3K79me1, binder concentration: 500 nM",0.02 ± 0.0022
same,peptide microarray binding signal,"[2]; peptide region: H3 73-85, peptide modifications: H3K79me1, binder concentration: 10 nM",0.0116 ± 0.0014
same,peptide microarray binding signal,"[2]; peptide region: H3 73-85, peptide modifications: H3K79me1, binder concentration: 100 nM",0.00475 ± 0.00052
same,peptide microarray binding signal,[3]; [9],0.00198 ± 0.00026
same,peptide microarray binding signal,[3]; [10],0.00234 ± 9.2e-05
same,peptide microarray binding signal,[4]; [9],0.0079 ± 0.00033
same,peptide microarray binding signal,[4]; [10],0.00357 ± 0.00023
IHAKRVTIMPKDI [H3 112-124 I H A Kac R V T I M P Kac D I],peptide microarray binding signal,"[1]; peptide region: H3 112-124, peptide modifications: H3K115ac H3K122ac, binder concentration: 50 nM",0.00947 ± 0.0003
same,peptide microarray binding signal,"[1]; peptide region: H3 112-124, peptide modifications: H3K115ac H3K122ac, binder concentration: 500 nM",0.0259 ± 0.00095
same,peptide microarray binding signal,"[2]; peptide region: H3 112-124, peptide modifications: H3K115ac H3K122ac, binder concentration: 10 nM",0.0323 ± 0.0014
same,peptide microarray binding signal,"[2]; peptide region: H3 112-124, peptide modifications: H3K115ac H3K122ac, binder concentration: 100 nM",0.0605 ± 0.013
same,peptide microarray binding signal,[3]; [11],0.00336 ± 0.0003
same,peptide microarray binding signal,[3]; [12],0.00417 ± 0.0002
same,peptide microarray binding signal,[4]; [11],0.00288 ± 0.00013
same,peptide microarray binding signal,[4]; [12],0.00242 ± 9.5e-05
EIAQDFKTDLRFQ [H3 73-85 E I A Q D F Kme Tph D L R F Q],peptide microarray binding signal,"[1]; peptide region: H3 73-85, peptide modifications: H3K79me1 H3T80ph, binder concentration: 50 nM",0.001034 ± 5.2e-06
same,peptide microarray binding signal,"[1]; peptide region: H3 73-85, peptide modifications: H3K79me1 H3T80ph, binder concentration: 500 nM",0.00181 ± 3.2e-05
same,peptide microarray binding signal,"[2]; peptide region: H3 73-85, peptide modifications: H3K79me1 H3T80ph, binder concentration: 10 nM",0.00281 ± 8.7e-05
same,peptide microarray binding signal,"[2]; peptide region: H3 73-85, peptide modifications: H3K79me1 H3T80ph, binder concentration: 100 nM",0.00135 ± 7.3e-05
same,peptide microarray binding signal,[3]; [13],0.000283
same,peptide microarray binding signal,[3]; [14],0.000342 ± 3.8e-06
same,peptide microarray binding signal,[4]; [13],0.000921 ± 0.00013
same,peptide microarray binding signal,[4]; [14],0.000634
